# The source made the active and inactive calls.
# Test: PSAC antagonists in infected red cells, primary screen, cell-based, P. falciparum Indochina, OD700, 18 h (AID 1157)
# Conditions: P. falciparum Indochina infected erythrocytes, osmotic lysis OD700, 18 h; higher = more signal, called active from +8 up or from −8 down
row,Structure (SMILES),z-score
1,COC(=O)[C@@]1(Cc2ccc(OC)cc2)[C@H]2c3cc(C(=O)N4CCCC4)n(Cc4cc(C)n(C)n4)c3C[C@H]2CN1C(=O)c1ccccc1,0.494 (inactive)
2,C=C(CCCC)C(=O)CC[C@H](OC(C)=O)c1ccc(OCCO)cc1,-0.623 (inactive)
3,COc1ccc(C(=O)Nc2cccc(CN3C(=O)[C@]4(O[C@H](CCn5cc([C@H](O)c6ccccc6)nn5)[C@@H]([Si](C)(C)c5ccc(OC)cc5)[C@@H]4C)c4ccccc43)c2)cc1,-0.209 (inactive)
4,COCCOC(=O)N1C(=O)[C@@]2(c3cc(C#CC4=CCCCC4)ccc31)[C@H](C(=O)N1CCCCCCC1)[C@H]1C(=O)O[C@H](c3ccccc3)[C@H](c3ccccc3)N1[C@@H]2c1ccc(OCCO)cc1,0.481 (inactive)
5,C=C(CCCC)/C(=C/C[C@H](OC(C)=O)c1ccc(OCCO)cc1)c1cc(C(=O)OC)ccc1OC,1.48 (inactive)
6,COc1ccc([Si](C)(C)[C@H]2[C@H](CC(=O)N3CCC[C@H]3CO)O[C@@]3(C(=O)N(Cc4ccc(N5CCC5=O)cc4)c4ccccc43)[C@@H]2C)cc1,0.746 (inactive)
7,[N-]=[N+]=NCc1ccccc1[C@@H]1OC(c2ccc(OCCCO)cc2)=N[C@]1(Cc1ccccc1N=[N+]=[N-])C(=O)NCCN1CCOCC1,1.45 (inactive)
8,O=C1C[C@@](C(=O)NCC(F)(F)F)(c2ccc([N+](=O)[O-])cc2)[C@@H](c2ccc(CO)cc2)N1CC12CC3CC(CC(C3)C1)C2,-0.092 (inactive)

# Test: modulators of S6 phosphorylation in cells, primary screen, cell-based, A549, cytoblot, luminescence, serum-stimulated (AID 1158);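 note: serum-stimulated A549 lung adenocarcinoma cells; signal is phosphorylated S6 detected by cytoblot immunostaining with HRP secondary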
# Conditions: A549 phospho-S6 cytoblot, 5 h, higher = more signal
row,Structure (SMILES),z-score
1,C=CCC(OC(C)=O)[C@@H]1[C@@H](N(Cc2cc3ccccc3o2)C(=O)c2ccc(-c3ccccc3)cc2)c2cc(OCCCO)ccc2N1C(=O)Cc1ccc(OC)cc1 (stereo partly drawn),0.3
2,COCC(=C=CC[C@@H](O)c1ccc(OCCO)cc1)CCO,0.357
3,CC(C)(C)OC(=O)CC[C@]12N=C(c3ccc(OCCCO)cc3)O[C@H]1c1ccccc1N(Cc1ccccc1)C2=O,0.34
4,O=C1OCCC/C=C\[C@H]2OC34C=CCN(c5ccc6ccccc6c5)C(=O)[C@H]3N(CCCO)C(=O)[C@@H]4C12 (stereo partly drawn),0.688
5,C=C/C=C/[C@@H]1C(=C)CN([C@@H](Cc2ccccc2)C(=O)OC)[C@H]1[C@@H](O)Cc1ccccc1,0.294
6,O=C1NC(=O)C2C1C=CC(C(O)c1ccccn1)N2Nc1ccc(Cl)cc1Cl (stereo not drawn),-0.881
7,CC(C)C[C@@H]1NC(=O)CNC(=O)[C@@]23C(=O)N[C@@H](Cc4ccccc4)C2[C@H](C)[C@@]2(C)O[C@H]2C3/C=C/C/C=C\CNC1=O (stereo partly drawn),-0.0425
8,CCOC(=O)C1=C[C@@H](c2ccccc2)N(S(=O)(=O)c2ccc(C)cc2)[C@H]1c1ccccc1,-0.8
9,[N-]=[N+]=NCc1ccccc1C[C@]1(C(=O)N2CCOCC2)COC(c2ccc(OCCCO)cc2)=N1,0.338
10,COCCOC(=O)N1C(=O)[C@@]2(c3cc(C#Cc4ccc(OC)cc4)ccc31)[C@H](C(=O)NC[C@H](O)c1ccccc1)[C@H]1C(=O)O[C@H](c3ccccc3)[C@H](c3ccccc3)N1[C@@H]2c1ccc(OCCO)cc1,2
11,COCCOC(=O)N1C(=O)[C@@]2(c3cc(C#CCC(C(=O)OC)C(=O)OC)ccc31)[C@H](c1ccc(OCCO)cc1)N1[C@H](c3ccccc3)[C@H](c3ccccc3)OC(=O)[C@H]1[C@@H]2C(=O)Nc1nc2ccccc2s1,0.0091
12,COCCOC(=O)N1C(=O)[C@@]2(c3cc(C#CCNC(N)=O)ccc31)[C@H](c1ccc(O)cc1)N1[C@H](c3ccccc3)[C@H](c3ccccc3)OC(=O)[C@H]1[C@@H]2C(=O)N1CCN(c2ncccn2)CC1,-0.43
13,COc1cc(C(O)C2C=CC3C(=O)N(Cc4ccccc4)C(=O)C3N2n2cnnc2)cc(OC)c1OC (stereo not drawn),0.866
14,CCCCC=C[C@@H](NC(=O)c1ccccc1)c1ccccc1,0.442
15,COc1ccc([Si](C)(C)[C@@H]2[C@@H](CC(=O)N3Cc4ccccc4C[C@H]3CO)O[C@]3(C(=O)N(c4ccccc4)c4ccccc43)[C@H]2C)cc1,0.947
16,CCOC(=O)C1=CCC(c2ccccc2)N(S(=O)(=O)c2ccc([N+](=O)[O-])cc2)C1 (stereo not drawn),-0.412
17,[N-]=[N+]=NCc1ccccc1[C@@H]1OC(c2ccc(OCCCO)cc2)=N[C@]1(Cc1ccccc1N=[N+]=[N-])C(=O)N1CCCCC1,0.0177
18,C=CCN1C(=O)[C@]2(O[C@H](CCO)[C@@H]([Si](C)(C)c3ccc(OC)cc3)[C@@H]2C)c2cc(N3C(=O)COc4ccccc43)ccc21,2.03

row,Structure (SMILES),z-score
1,COCCCNC(=O)[C@@]1(c2ccc([N+](=O)[O-])cc2)CC(=O)N(CC23CC4CC(CC(C4)C2)C3)[C@@H]1c1ccc(CO)cc1I,-0.0623
2,CC(C)OC(=O)CC(=O)CC(O)c1ccc([N+](=O)[O-])cc1 (stereo not drawn),-0.243
3,CCOC(=O)C1=CCC(c2ccco2)N(S(=O)(=O)c2ccc(C)cc2)C1 (stereo not drawn),0.406
4,[N-]=[N+]=Nc1ccccc1[C@@H]1OC(c2ccc(OCCCO)cc2)=N[C@]1(Cc1ccccc1)C(=O)NCc1ccccc1,-0.403
5,[N-]=[N+]=NCc1ccccc1C[C@@]1(C(=O)N2CCCCC2)N=C(c2ccc(OCCCO)cc2)O[C@@H]1c1ccccc1CN=[N+]=[N-],-0.276
6,O=C1C2C=CC(C(O)c3ccc(I)cc3)N(Nc3ccccc3)C2C(=O)N1c1ccccc1 (stereo not drawn),-1.21
7,CC(C)C(=C=CC[C@@H](O)c1cccc(OCCO)c1)C[C@@H](O)c1ccccn1,0.0722
8,COC(=O)[C@@]1(Cc2ccccc2CN=[N+]=[N-])N=C(c2ccc(OCCCO)cc2)O[C@H]1c1ccccc1,0.216
9,CCOC(=O)C[C@H]1[C@H](OC(=O)c2cc3ccccc3oc2=O)[C@@H](NC(=O)c2ccc3ccccc3c2)c2cc(OCCCO)ccc2N1C(=O)Cc1ccc(OC)cc1,-0.24
10,COC(=O)[C@@]1(Cc2ccc(OC)cc2)[C@H]2c3cc(C(=O)N4CCCC4)n(Cc4cc(C)n(C)n4)c3C[C@H]2CN1C(=O)c1ccccc1,-0.458
11,C=C(CCCC)C(=O)CC[C@H](OC(C)=O)c1ccc(OCCO)cc1,2
12,COc1ccc(C(=O)Nc2cccc(CN3C(=O)[C@]4(O[C@H](CCn5cc([C@H](O)c6ccccc6)nn5)[C@@H]([Si](C)(C)c5ccc(OC)cc5)[C@@H]4C)c4ccccc43)c2)cc1,0.871
13,COCCOC(=O)N1C(=O)[C@@]2(c3cc(C#CC4=CCCCC4)ccc31)[C@H](C(=O)N1CCCCCCC1)[C@H]1C(=O)O[C@H](c3ccccc3)[C@H](c3ccccc3)N1[C@@H]2c1ccc(OCCO)cc1,0.118
14,C=C(CCCC)/C(=C/C[C@H](OC(C)=O)c1ccc(OCCO)cc1)c1cc(C(=O)OC)ccc1OC,0.376
15,COc1ccc([Si](C)(C)[C@H]2[C@H](CC(=O)N3CCC[C@H]3CO)O[C@@]3(C(=O)N(Cc4ccc(N5CCC5=O)cc4)c4ccccc43)[C@@H]2C)cc1,0.783
16,[N-]=[N+]=NCc1ccccc1[C@@H]1OC(c2ccc(OCCCO)cc2)=N[C@]1(Cc1ccccc1N=[N+]=[N-])C(=O)NCCN1CCOCC1,-0.417
17,O=C1C[C@@](C(=O)NCC(F)(F)F)(c2ccc([N+](=O)[O-])cc2)[C@@H](c2ccc(CO)cc2)N1CC12CC3CC(CC(C3)C1)C2,2.16

# From PubChem BioAssay
